# Compounds with a hit are over-represented: about 1.2% of the library has one in this group of screens.
# VLA-4 inh – inhibition in human VLA-4 binding assay, primary screen, VLA-4 allosteric modulator project, MLPCN library, flow cytometry, VLA-4 expressing cells | Integrin alpha-4 (Homo sapiens), P13612 | inhibition, % (about 7 µM as worked out from the volumes in the protocol) | 330,000 compounds, 0.2% hits | ligand binding flow cytometry; in the data active = inhibition above about 50%
# GPR7 antagonist – GPR7 receptor antagonists, primary screen, cell-based, fluorescence, single concentration. Neuropeptides B/W receptor type 1 (Homo sapiens), P48145. 290,000 compounds, 1.1% hits. GPR7-expressing cells, fluorescence antagonist assay. inhibition, % at 4.4 µM. AID 1861, 2009; in the data active = inhibition above about 16%, passing the limit was not always enough;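 note: cells stimulated with the agonist NPW; 0% = agonist with vehicle and 100% = vehicle without agonist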
# Target sequence (P48145 whole entry, looked up): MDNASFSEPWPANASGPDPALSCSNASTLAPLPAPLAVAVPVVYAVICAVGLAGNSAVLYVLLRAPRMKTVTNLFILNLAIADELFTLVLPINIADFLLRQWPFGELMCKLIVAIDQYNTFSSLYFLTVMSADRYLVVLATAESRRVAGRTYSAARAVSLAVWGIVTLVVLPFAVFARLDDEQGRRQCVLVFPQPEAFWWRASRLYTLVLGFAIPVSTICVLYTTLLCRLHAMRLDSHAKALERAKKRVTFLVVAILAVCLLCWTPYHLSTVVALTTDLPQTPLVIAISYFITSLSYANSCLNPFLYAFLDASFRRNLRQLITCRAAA
# p-CIP stab down – p/CIP-EGFP fusion destabilizers, primary screen, fluorescence, F442A cells | decrease of EGFP signal, % at 10 µM | Q05BA5 | 290,000 compounds, 0.01% hits | 16 h;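 active = EGFP signal decrease of at least 30% at 10 µM or well 3 SD below plate mean, unless failing retest; inactive = the rest, including hits failing retest or dose response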
# GASC-1 inh – inhibitors of GASC-1 histone demethylase, primary screen, biochemical, fluorescence, DELFIA europium. Lysine-specific demethylase 4C (Homo sapiens), Q9H3R0. GST-JMJD2C(1-420) H3K9me3 demethylation. inhibition, % at 2.35 µM. 330,000 compounds, 0.069% hits. AID 2099, 2009;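 active = more than half of a compound's replicate wells show inhibition beyond 50%, single wells judged on their own value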;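 note: signal counts dimethyl H3K9 product captured on neutravidin plate; 0% = median of DMSO wells and 100% = 0.3 times that DMSO median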
# * hit, by the source's call; i = inactive; ? = inconclusive; . = not tested or not shown.
SMILES,VLA-4 inh,GPR7 antagonist,p-CIP stab down,GASC-1 inh
C/C(=N/OCO/N=C(/C)c1ccc(F)cc1)c1ccc(F)cc1,1.9,2.0,-16.9,-2.7
Cc1ccc(NS(=O)(=O)c2ccc(C(=O)N3CCC3)cc2)cc1,2.8,.,.,66.5
Nc1ccc(-c2cc(-c3cccc(N)c3)nc(-c3ccccc3)n2)cc1,0.6,28.7*,-0.1,-4.0
COc1cc(CNCCc2c[nH]c3ccccc23)ccc1OCc1ccc(F)cc1,13.7,20.9*,-9.5,-11.3
O=C(Cn1cnc([N+](=O)[O-])c1)Nc1ccc(F)c(Cl)c1,.,1.4,2.6,1.8
COc1cc(C(=O)COC(=O)c2cc([N+](=O)[O-])ccc2N2CCOCC2)ccc1OC(F)F,4.2,.,.,-2.7
OCCN1CCN(CCCN2c3ccccc3Sc3ccc(Cl)cc32)CC1,21.2,9.0,-4.3,19.4
O=C(COc1ccccc1)NCC(c1ccco1)N1CCCCC1 (stereo not drawn),5.2,.,.,-18.2
CCn1c(SCC(=O)Nc2ccccc2OC)nc2ccccc2c1=O,11.5,-1.9,-0.1,-13.7
C[C@@H](NC(=O)Cn1cnc2c(OCc3ccccc3)ncnc21)c1cccc2ccccc12,35.9,.,.,58.7*
CN(C)c1ccc(N=Cc2nc(-c3ccccc3)oc2OC(=O)c2ccccc2)cc1,14.2,-6.9,-8.9,76.5*
COc1ccc(NC(=O)c2ccc(Cn3cc(Cl)cn3)cc2)cc1,22.0,-3.6,-2.0,-15.5
Cc1ccc(OCC(=O)OC(C)CN2CCCCC2)cc1 (stereo not drawn),10.9,-22.2,-4.6,2.1
O=C(Nc1ccc(Cl)c(Cl)c1)c1cccc(S(=O)(=O)NCc2cccnc2)c1,-10.0,29.6*,-3.8,1.5
CCc1ccc(C(=O)NNC(=O)c2cccc(N3C(=O)CCC3=O)c2)cc1,-11.0,.,.,-2.3
CNCC[C@H](Oc1cccc2ccccc12)c1cccs1,45.2,37.6*,-0.3,?
Clc1cccc2c1Sc1ccccc1CC2N1CCNCC1 (stereo not drawn),40.5,58.2*,-10.8,-4.5
COc1cccc(CNc2ccc(S(=O)(=O)Nc3nccs3)cc2)c1O,13.3,17.2*,-3.0,24.7
Cc1cc(-c2n[nH]c(=S)n2Cc2ccccc2)cs1,5.9,22.1*,-5.0,-1.8
CN(CCCC(=O)NCc1ccco1)S(=O)(=O)c1ccccc1,2.0,15.9*,2.1,-5.6
CCCCn1c(N)c(N(CC(C)C)C(=O)C2CCN(S(=O)(=O)c3ccc(C)cc3C)CC2)c(=O)[nH]c1=O,4.0,.,.,3.0
O=C1/C(=C\c2cccc(O)c2O)SC(=S)N1Cc1ccccc1,0.0,-5.2,-18.6,-7.9
COc1ccc(S(=O)(=O)n2ccc(-c3ccc(OCCN(C)c4ccccn4)cc3)n2)cc1,10.6,20.7*,-14.6,-6.6
CN(C)c1ccc(NC(=O)CN2CCN(S(=O)(=O)c3cc(Cl)ccc3Cl)CC2)cc1,-10.5,-2.6,2.5,-6.9
COc1ccc(-c2n(Cc3ccccc3)c3ccccc3[n+]2Cc2ccccc2)cc1,-8.8,56.2*,-14.9,-1.1
SMILES,VLA-4 inh,GPR7 antagonist,p-CIP stab down,GASC-1 inh
CCOC(=O)c1cc(C#N)c(SC(C)C(=O)NC2CCCCC2)nc1C (stereo not drawn),2.3,.,.,4.3
Clc1ccc2[nH]c3c(NCCCN4CCOCC4)ncnc3c2c1,31.0,19.6*,-6.2,-10.4
O=C1/C(=C/c2cccs2)SC(=S)N1c1cccc(O)c1,-23.4,-5.5,-3.0,-1.1
C=CCN(C(=O)c1cccc(C(F)(F)F)c1)C1(C(=O)Nc2ccccc2)CCN(C(C)C)CC1,4.8,18.4*,-14.7,-6.9
C[C@H](CO)N1C[C@H](C)[C@@H](CN(C)S(=O)(=O)c2ccccc2)Oc2c(NC(=O)CCC(F)(F)F)cccc2C1=O,3.4,.,.,52.8*
FC(F)(F)c1ccc(NC(=S)NCc2ccccc2)cc1,27.4,24.4*,-2.0,-11.1
O=C(NC(Nc1nc2ccc([N+](=O)[O-])cc2s1)(C(F)(F)F)C(F)(F)F)c1ccccc1Cl,16.6,42.6*,-1.6,10.5
CN(C)CCNc1nc2sc3c(c2c(=O)n1-c1ccccc1)CCCCC3,7.8,-6.1,1.4,-27.0
CCOC(=O)c1ccc(S(=O)(=O)N2CCC(C(=O)OCC)CC2)cc1,2.4,10.1,-6.4,0.9
COc1ccc(N2CCN(C(=S)Nc3ccccc3)CC2)cc1,4.3,-11.5,-0.7,42.8
O=C(O)CCN1C(=O)c2ccc(NC(=O)c3cccs3)cc2C1=O,1.2,-10.9,-0.7,-2.3
O=S(=O)(Cc1ccccc1)N1CCNCC1,-2.0,-9.4,6.5,-1.4
Cc1ccc(F)c(NC(=O)c2ccc(Cn3cc(Cl)cn3)cc2)c1,10.3,33.7*,-6.3,2.2
N#Cc1c2n(c(=S)n(-c3ccc(OC(F)F)cc3)c1=O)CCCCC2,5.5,17.3*,-4.0,4.6
Clc1ccc(Nc2ccc(NCc3ccccc3)nn2)cc1,17.1,18.9*,-4.2,24.6
CCN(CC)S(=O)(=O)c1ccc(OC)c(NC(=S)Nc2ccc(C)c(C)c2)c1,17.4,-7.7,-9.5,7.7
CCn1c(C)c(C(=O)O)c2cc(OC)c3ccccc3c21,2.5,1.9,1.2,-27.0
O=C(NCC1CCCO1)c1nn2c(C(F)(F)F)cc(-c3cccs3)nc2c1Cl (stereo not drawn),6.6,-6.3,-18.0,-12.0
CC(C)c1ccc(N2C(=O)CC(NNC(=O)c3cccnc3)C2=O)cc1 (stereo not drawn),-1.4,-12.7,-9.4,0.4
CC(C)c1ccc(CN2CC(C(=O)Nc3ccccc3)CC2=O)cc1 (stereo not drawn),1.6,17.4*,-14.7,-10.1
Cc1c(-c2ccccc2)[n+](=O)c(-c2ccc(Cl)cc2)c(C)n1[O-],6.4,-6.6,5.9,7.0
Cc1nc(N/N=C\c2ccc3c(c2)OCO3)sc1C,4.9,-7.7,1.7,6.2
CCN1C(=O)C(C(=O)Nc2ccc(OC)cc2)C2CC1(C)Oc1ccccc12 (stereo not drawn),-0.4,-9.2,-13.4,54.2*
Cc1ccc(-c2cc3cccc[n+]3cc2-c2ccc(C)cc2)cc1,7.5,21.5*,-23.8,-0.6
Cc1ccc(CNCc2ccccc2Cl)cc1,10.6,-5.9,-0.4,10.1
SMILES,VLA-4 inh,GPR7 antagonist,p-CIP stab down,GASC-1 inh
COc1ccc(CNC(=O)[C@H](C)N2C(=O)N3CCc4c([nH]c5ccc(OC)cc45)[C@@]3(C)C2=O)cc1,-20.0,8.2,-1.3,44.3
COc1ccc(-c2cc(C(=O)OCC(=O)N(C)C)c3ccccc3n2)cc1,-7.4,17.8*,9.8,-4.4
COc1ccc2c(c1)[C@@H]1[C@H](CO2)[C@H](c2ccccc2)[C@]2(C)C(=O)NCC(=O)N12,9.3,.,.,3.7
Cc1cc(C)cc(C(=O)OCC(=O)NCc2cccs2)c1,11.2,26.4*,7.3,-6.1
CC(NC(=O)c1ccc2c(c1)OCO2)C(c1cccs1)N1CCN(c2ccccc2)CC1 (stereo not drawn),15.6,-4.8,-4.5,-11.0
O=C(Nc1ccc(Cl)cc1)N1CCN(c2ccccc2)CC1,-3.4,-7.7,3.5,51.9*
N#Cc1c2c(c(Nc3ccccc3)n3c1nc1ccccc13)CCC2,-14.4,-0.4,3.0,8.2
CCOC(=O)C1(Cc2ccc(Cl)cc2)CCN(Cc2nccn2CC)CC1,4.7,-8.2,-3.5,2.2
